Molecules are shown by their SMILES. Records with an inconclusive call do not appear. Where a call stands in place of a potency, no number is given. Calls of active or inactive are those of the source. Calls follow the shape of the dose curve; as a rule, active = well fitted curve in the direction sought with a large enough effect; inconclusive = small, poorly fitted or top-dose-only effect, or another doubt; inactive = no such curve, though single readings can be large; an effect the other way counts as inactive or inconclusive.

Test [1] addresses Aldehyde dehydrogenase, mitochondrial (Homo sapiens) (UniProt P05091). Put plainly: qHTS for Inhibitors of the Aldehyde Dehydrogenase Family (ALDH2) Primary screen (AID 2061308; also: nearly all actives have a fitted effect of over 55% in size). (In qHTS, concentration-response curves come from the screen itself.)
In test [2] the target is Retinaldehyde dehydrogenase 3 (Homo sapiens) (UniProt P47895). Put plainly: qHTS for Inhibitors of the Aldehyde Dehydrogenase Family (ALDH1A3) Primary screen (AID 2061315).

Regarding `Cc1ccc(OCCn2c(CCNC(=O)c3ccc(Br)o3)nc3ccccc32)cc1`, the Potency entry in test [1] and in test [2] was “inactive” each time.

On to `COc1ccc(C2=Nn3c(nnc3-c3ccccc3O)SC2)cc1OC`, for which the Potency result in test [1] and in test [2] was “inactive” in each case.

For `COc1ccccc1-c1nc2ccccc2s1`, the Potency result in test [1] and in test [2] was “inactive” in each case.

Turning to `O=S(=O)(c1ccc2c(c1)OCCO2)N1CCN(S(=O)(=O)c2cccc(Cl)c2F)CC1`, the Potency entry in test [1] and in test [2] was “inactive” each time.

For `COc1ccc(NC(=O)C(OC(=O)CNC(=O)c2ccccc2)c2ccccc2)c(C)c1` (centres undefined), the Potency result in test [1] and in test [2] was “inactive” each time.

For the compound `COc1ccc(OC)c(C2=Nn3c(nnc3-c3ccccc3O)SC2)c1`, the Potency result in test [1] and in test [2] was “inactive” in each case.

On to `CC(C)(C)OC(=O)NCCOCCOCCOc1ccc(-c2no[n+]([O-])c2C#N)cc1`, for which the Potency result in test [1] and in test [2] was “inactive” each time.

`CC(=O)c1ccc(N2CCN(S(=O)(=O)c3ccc4c(c3)C(=O)OC4)CC2)cc1`: the Potency entry in test [1] and in test [2] was “inactive” each time.

`O=C1c2ccccc2C(=O)N1c1cnc2ccccc2c1`: the Potency entry in test [1] and in test [2] was “inactive” in each case.

As for `CN1C2CCC1CC(OC(=O)[C@H](CO)c1ccccc1)C2` (some centres undefined), the Potency entry in test [1] and in test [2] was “inactive” throughout.

As for `Cc1ccc2oc(NC3=NC4(CCCC4)C4=C(CCCC4=O)N3)nc2c1`, the Potency entry in test [1] and in test [2] was “inactive” each time.

As for `O=S(=O)(c1cccc(-c2n[nH]c(=S)n2-c2ccccc2)c1)N1CCCC1`, the Potency entry in test [1] and in test [2] was “inactive” in each case.

As for `C[C@H](C/C=C/C(C)(C)O)[C@H]1CC[C@@]2(C)[C@@H]3[C@@H](O[C@@H]4O[C@H](CO)[C@@H](O)[C@H](O)[C@H]4O)C=C4C(CC[C@H](O)C4(C)C)[C@]3(C=O)CC[C@]12C` (some centres undefined), the Potency result in test [1] and in test [2] was “inactive” throughout.

As for `COCc1nn2c(=O)cc(N3CCNCC3)nc2s1`, the Potency result in test [1] and in test [2] was “inactive” each time.

Turning to `O=C(Nc1ccc(Cl)c(Cl)c1)Nc1ccnc(-c2ccncc2)n1`, the Potency entry in test [1] and in test [2] was “inactive” throughout.

As to `Cc1c(C(O)(c2ccccc2)c2ccccc2)[n+]2ccccc2n1C`, the Potency result in test [1] and in test [2] was “inactive” in each case.

On to `CC(C)(C)c1cc(O)c(CN)c(C(C)(C)C)c1`, for which the Potency result in test [1] and in test [2] was “inactive” throughout.

Take `Cc1cc(C)n2ncc(C(=O)NC(C)C)c2n1`: the Potency result in test [1] and in test [2] was “inactive” throughout.

In the case of `COc1ccc(C(=O)N(Cc2ccccc2)Cc2cccs2)c(O)c1`, the Potency result in test [1] and in test [2] was “inactive” throughout.

Turning to `CC1=C(C(=O)Nc2ccc(Cl)cc2)C(c2ccccc2Br)N=C(Nc2nc3ccccc3o2)N1` (centres undefined), the Potency entry in test [1] and in test [2] was “inactive” each time.

As to `Cc1ccc(NS(=O)(=O)c2ccc3c(c2)CCC(=O)N3)cc1F`, the Potency result in test [1] and in test [2] was “inactive” in each case.

Consider `Cc1ccc(OCCn2c(CCNC(=O)c3ccsc3)nc3ccccc32)cc1`, for which the Potency result in test [1] and in test [2] was “inactive” in each case.

With `Cc1ccc(OCCn2c(CCNC(=O)c3ccc4cc[nH]c4c3)nc3ccccc32)cc1`, the Potency entry in test [1] and in test [2] was “inactive” throughout.

For the compound `Cc1ccc(NC(=O)c2ccc3c(c2)CCC(=O)N3)cc1C`, the Potency entry in test [1] and in test [2] was “inactive” throughout.

Take `COc1ccc(C2Nc3ccccc3C(=O)N2CCO)cc1COc1c(C)cc(NC(C)=O)cc1C` (centres undefined): the Potency result in test [1] and in test [2] was “inactive” in each case.

With `Cn1cnc(S(=O)(=O)Nc2cnccc2C(=O)Nc2nc(-c3ccccc3)cs2)c1`, the Potency result in test [1] and in test [2] was “inactive” in each case.

For the compound `Cn1nnnc1Sc1ncnc2scc(-c3cccs3)c12`, the Potency entry in test [1] and in test [2] was “inactive” each time.

As to `CCCCNc1nc(C)nc2c1nc(-c1ccccc1)n2C1CCN(Cc2ccccc2)C1` (centres undefined), the Potency result in test [1] and in test [2] was “inactive” each time.

With `Cc1ccc(OCCn2c(CCNC(=O)c3cccc(NC(=O)OC(C)(C)C)c3)nc3ccccc32)cc1`, the Potency entry in test [1] and in test [2] was “inactive” in each case.

Take `CC1=C(C(=O)N(C)C)C(c2ccccc2Br)N=C(Nc2nc3ccccc3o2)N1` (centres undefined): the Potency result in test [1] and in test [2] was “inactive” in each case.

Take `O=C(Nc1ccc(Br)cc1)Nc1nnc(-c2ccncc2)s1`: the Potency result in test [1] and in test [2] was “inactive” throughout.

For the compound `C=C1C(=O)OC2/C=C(\COC(C)=O)CC/C=C(\C=O)CC(OC(=O)C(C)CC)C12` (centres undefined), the Potency result in test [1] and in test [2] was “inactive” throughout.

Consider `O=C(Nc1ccc(-c2nc3ccccc3[nH]2)cc1)c1ccncc1`, for which the Potency result in test [1] and in test [2] was “inactive” each time.

For `S=C(NCCCc1cnc[nH]1)NCCCN(Cc1ccc(Cl)c(Cl)c1)c1ccc(Br)cn1`, the Potency entry in test [1] and in test [2] was “inactive” in each case.

Turning to `O=C(Nc1ccc([S+](=O)([O-])Nc2nccs2)cc1)C1CCNCC1`, the Potency result in test [1] and in test [2] was “inactive” each time.

As to `COc1cccc(C2=Nn3c(nnc3-c3ccccc3OC)SC2)c1`, the Potency entry in test [1] and in test [2] was “inactive” in each case.

For the compound `COc1ccc(OC)c(C2=Nn3c(nnc3-c3ccccc3C)SC2)c1`, the Potency result in test [1] and in test [2] was “inactive” each time.

For the compound `O=[S+]([O-])(c1ccc(N2CCOCC2)nc1)N1CCN([S+](=O)([O-])c2c(F)cccc2F)CC1`, the Potency entry in test [1] and in test [2] was “inactive” each time.

On to `CN(Cc1ccco1)c1ncnc2ccc(-c3cccc(Cl)c3)cc12`, for which the Potency entry in test [1] and in test [2] was “inactive” in each case.

For `Fc1ccc(CNc2nc(-c3ccccc3C(F)(F)F)nc3ccccc23)cc1`, the Potency result in test [1] and in test [2] was “inactive” in each case.

On to `C=C1C(=O)OC2C3=C(C)C(=O)CC3C(C)CC(O)C12` (centres undefined), for which the Potency result in test [1] and in test [2] was “inactive” in each case.

`CC(C)(C)c1ccc(-c2csc(N3CCC(C(N)=O)CC3)n2)cc1`: the Potency result in test [1] and in test [2] was “inactive” each time.

As for `CN(C)CCCNC(=O)c1ccc(-c2cnc3c(O)ccc(C(=O)O)c3c2)cc1`, the Potency entry in test [1] and in test [2] was “inactive” each time.

For `Cc1cc(Nc2ncc3cc(-c4c(Cl)cccc4Cl)c(=O)n(C)c3n2)ccc1F`, the Potency result in test [1] and in test [2] was “inactive” throughout.

For the compound `O=[S+]([O-])(Nc1ccccc1)c1ccc(NCc2cccc(C(F)(F)F)c2Cl)cc1`, the Potency result in test [1] and in test [2] was “inactive” each time.

As to `COc1cccc(C2c3c(ncn(-c4cccc(C)c4)c3=N)Oc3ccc4ccccc4c32)c1` (centres undefined), the Potency result in test [1] and in test [2] was “inactive” in each case.

Take `S=P(c1ccccc1)(c1ccccc1)c1c[n+](C/C=C/c2ccccc2)c2ccccn12`: the Potency result in test [1] and in test [2] was “inactive” throughout.

As to `Cc1ccc(OCCn2c(CCNC(=O)c3cc([N+](=O)[O-])ccc3[N+](=O)[O-])nc3ccccc32)cc1`, the Potency entry in test [1] and in test [2] was “inactive” throughout.

In the case of `Cc1cccc(-n2cnc3cc(C(=O)N4CC(C)CC(C)C4)ccc32)c1` (centres undefined), the Potency result in test [1] and in test [2] was “inactive” throughout.

In the case of `c1csc(CNc2ncnc3ccc(-c4ccoc4)cc23)c1`, the Potency entry in test [1] and in test [2] was “inactive” each time.

For the compound `COc1cccc(C2c3c(ncn(-c4ccncc4)c3=N)Oc3ccc4ccccc4c32)c1` (centres undefined), the Potency entry in test [1] and in test [2] was “inactive” throughout.

`COc1ccc(C(=O)O[C@H]2C=COC=C3C=C4C(=O)N(C)C(=S)C(=O)N4[C@@H]32)cc1Oc1cc(C=O)ccc1O`: the Potency result in test [1] and in test [2] was “inactive” in each case.

Take `Cc1ccc(OCCn2c(CCNC(=O)c3ccc(C(F)(F)F)cc3)nc3ccccc32)cc1`: the Potency result in test [1] and in test [2] was “inactive” in each case.

Turning to `CCCCC(OC(=O)CNC(=O)c1ccccc1)C(=O)Nc1cc(C(F)(F)F)ccc1Cl` (centres undefined), the Potency entry in test [1] and in test [2] was “inactive” each time.

For the compound `C=C1C(=O)O[C@@H]2/C=C(\C)CC/C=C(/C=O)[C@H](OC)[C@@H](OC(=O)C(C)C)[C@@H]12`, the Potency result in test [1] and in test [2] was “inactive” in each case.

For the compound `COc1cc(O)c(C(CC(=O)N2CCCC2)c2ccc3c(c2)OCO3)c(OC)c1` (centres undefined), the Potency result in test [1] and in test [2] was “inactive” in each case.

With `CC(C)(C)OC(=O)Cc1nnc(-c2nc3ccccc3[nH]2)o1`, the Potency entry in test [1] and in test [2] was “inactive” in each case.

Regarding `CCCn1c(C)nc2c(N(CCN(CC)CC)CCN(CC)CC)nc(C)nc21`, the Potency entry in test [1] and in test [2] was “inactive” in each case.

Regarding `C[C@@H](N)C(=O)Nc1cccc(-c2nn3c(=O)cc(N4CCNCC4)nc3s2)c1`, the Potency entry in test [1] and in test [2] was “inactive” in each case.

On to `C/C=C(\C)[C@@H]1C(C)=C[C@@H]2[C@H]([C@@H]1/C=C/C=C/C(=O)O)[C@@H](C)CC[C@@H]2O`, for which the Potency entry in test [1] and in test [2] was “inactive” throughout.

`Cc1nnc(-c2cnn(C)c2N)n1CCCc1cccnc1`: the Potency result in test [1] and in test [2] was “inactive” throughout.

`Clc1ccc2ncc(-c3cccc(NC4CCNCC4)n3)n2c1`: the Potency entry in test [1] and in test [2] was “inactive” throughout.

As for `O=[S+]([O-])(c1ccc2ncsc2c1)N1CCN([S+](=O)([O-])c2c(F)cccc2F)CC1`, the Potency entry in test [1] and in test [2] was “inactive” throughout.

With `C#C[C@]1(O)CC[C@H]2[C@@H]3CCC4=C/C(=N/O)CC[C@@H]4[C@H]3CC[C@@]21CC`, the Potency result in test [1] and in test [2] was “inactive” each time.

In the case of `COc1cccc(C2c3c(ncn(-c4cccc(OC)c4)c3=N)Oc3ccc4ccccc4c32)c1` (centres undefined), the Potency entry in test [1] and in test [2] was “inactive” throughout.

For `NC(=O)c1ccnc2c(O)cccc12`, the Potency entry in test [1] and in test [2] was “inactive” each time.

As to `CCC(O)(c1nnc(NCc2ccc3c(-c4ccc(F)cc4)cc(=O)oc3c2)o1)C(F)(F)F` (centres undefined), the Potency result in test [1] and in test [2] was “inactive” throughout.
